PubChem BioAssay AID1508600 (Functional Genomics Laboratory (NCATS/FGL), 2020)
Hit rate of the full screen: of about 53,000 sequences, about 3,700 (7%) were called active.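 How the source made its calls: active means gene knockdowns whose robust z-score for IL-1 alpha signal is at least 2 or at most -2, so actives lie on both sides; inactive means the rest.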 The sample as a whole holds a higher share of actives than the screen did.

Test: Components of the Cytosolic LPS Sensing Pathway: Gene Identification via Genome-wide siRNA Screen;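 further: robust z of the log signal after scaling to non-targeting control siRNA wells of the plate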
Details: RAW264.7 macrophages, IL-1a HTRF, actives lie on both sides, screened at 100 nM (by protocol), cells primed 5 h with Pam3CSK4 first
Method in brief: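 IL-1a HTRF of supernatants after 24 hour LipidA transfection of Pam3CSK4-primed (5 hours) RAW264.7 cells, 48h post-siRNA transfection (100 nM). Scores: percent of plate negative-control median, then log-based robust z-score.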

Row | Sequence | z-score
1 | GCAGUUACGUUAGUUAAUATT against Plekha1 | 1.1 (inactive)
2 | GCGAUUGUCAUUCUCUUUUTT against Jak3 | 0.711 (inactive)
3 | GCAGAUACCAUGAUACAGUTT against Med20 | -0.154 (inactive)
4 | GCCACAUCCUAUGUGAUGATT against Olfr1349 | -0.647 (inactive)
5 | GCCCUACCAAAGACACUAGTT against Lrch4 | -2.31 (active)
6 | GGCAGCAAGGAAACUAUUATT against Kpna3 | 1.39 (inactive)
7 | GGAAAAUCCCUCUUUGGCUTT against Sez6l2 | -0.566 (inactive)
8 | GGAAAACUACUAAAAAGUCTT against Zfp938 | -0.31 (inactive)
9 | GACCAGUGACAAGACCAUCTT against Unc45b | 0.352 (inactive)
10 | GGCAUCACUGAUGAAUGAATT against Pacsin2 | -0.585 (inactive)
11 | GGAAAAGUAUUGGUAGACGTT against Steap4 | -1.73 (inactive)
12 | GGAAGUCCACGAAACUAAATT against Prl3d1 | 0.359 (inactive)
13 | AUGGGAGAAUCAGCAGAACTT against Set | -2.77 (active)
14 | GCCUUGGAUAAACCAGACGTT against Mfsd4a | -2.38 (active)
15 | GGAUGUAUGAUGCAGUUAUTT against Olfr1211 | 1.89 (inactive)
16 | GGAGAUGAAGCUCUGGAUATT against Spock2 | 0.132 (inactive)
17 | GCUGAAAUCCAGGAUAGAGTT against Zw10 | -2.03 (active)
18 | CGUGAGCACAAAAAUAUUGTT against Fchsd2 | -0.251 (inactive)
19 | GGGUGGUUAGAACAGCCACTT against Prss16 | -1.21 (inactive)
20 | GGCUGUUACAUUCUAUAUUTT against Kif5c | -0.13 (inactive)
21 | GGUGGCCAUUCUUCUGUUCTT against Dynll1 | 2.19 (active)
22 | GGAUGUCUGACACAAGUGUTT against Olfr390 | 3.42 (active)

Row | Sequence | z-score
23 | CCACCUACGUCAACACUAATT against Kcnh6 | -1.8 (inactive)
24 | GUCACUGAAUUUCUCCUCUTT against Olfr104-ps | -2.28 (active)
25 | CGCAGAUGAUUAAGUUGGUTT against Olfr1000 | 0.961 (inactive)
26 | AAAAAUGUCGGAUUCCCAATT against Adgrf3 | -0.121 (inactive)
27 | CCUUUUGAGAGCUCCAGAUTT against Ptrh1 | -0.273 (inactive)
28 | GGCCUGGAUGGAAAUUUGCTT against Fabp4 | -0.851 (inactive)
29 | CCCGCUUGUUCUGAUGAUATT against 2310039H08Rik | -2.26 (active)
30 | GGUAAUGGGACUUGGUAGGTT against Olfr1338 | -0.056 (inactive)
31 | GCGAGGAAAGAGCACUGUATT against Fam107a | -0.103 (inactive)
32 | CCAUCUAUCAACUUCUACATT against Sat1 | -0.34 (inactive)
33 | GGCAACACACUGUCAUUUCTT against Il9 | -1.06 (inactive)
34 | GCUGUUGAUUGUAAGCAAUTT against Mtap | 0.0958 (inactive)
35 | GGAUCUCUUAGGUAUCUUATT against Nlrp14 | 1.45 (inactive)
36 | GGACCCAAUAAAACUUCCGTT against Ttc36 | 1.13 (inactive)
37 | GGCUUUGCUGAAUGUCUCATT against Nrn1l | 0.443 (inactive)
38 | GGAAAGCUUGAAUGUUGAGTT against Mup3 | 1.44 (inactive)
39 | GCGAAAUCAACAGUCAAUUTT against Ep300 | 0.458 (inactive)
40 | CGCGCUUCUACUUUUUUUATT against Nkx2-1 | 0.406 (inactive)
41 | GCAGAUCAAUGACUAUAGATT against Arhgef11 | 0.858 (inactive)
42 | CCUAAAAGCAGGCCAAAAUTT against Dhx29 | -1.26 (inactive)
43 | GGACUAGUCCUAAGAAGAGTT against Rbmxl2 | -1.27 (inactive)
44 | GCCUGAUGUUGUUUCCAAATT against Lias | 2.67 (active)

Row | Sequence | z-score
45 | CGGGAUAUCAUUCUCCAUATT against Lnpep | 0.62 (inactive)
46 | GGAACUCCUGGAGCAGAACTT against Tbc1d10b | -2.52 (active)
47 | CCAACGCGAACGAGAACUATT against C1qb | -0.0813 (inactive)
48 | GGUCAUUCACGUCUGCGUUTT against Kcnj8 | -0.292 (inactive)
49 | GGCUUGCAUCAAUAAAGAATT against Adam33 | 0.0554 (inactive)
50 | GGGAAUGGGUCUUGUAAACTT against Ppat | -1.4 (inactive)
51 | GGCCUUCAAAUCAUACGCUTT against Ms4a19 | 0.283 (inactive)
52 | GCCCAGAGAAUGACCUAUATT against 9130019O22Rik | 0.54 (inactive)
53 | GCUUCUAUUUUGGAUGAUGTT against Skint10 | -1.2 (inactive)
54 | GACAAGUUCUCAAGUAUCCTT against 1110006O24Rik | -2.02 (active)
55 | GCAACAACGAGUCAUGGCUTT against Plcd1 | -0.502 (inactive)
56 | AACUGUACAUUGAAGCAGATT against Cstf3 | 0.391 (inactive)
57 | GGUGUUUACUUCCUCAGAATT against Slc9b2 | -0.373 (inactive)
58 | GGACAAUUCAGAGUGAUAGTT against Mog | -2.21 (active)
59 | GGGUUGCUACUCACAAUGUTT against Syngr2 | 0.244 (inactive)
60 | CGCACUGGAUAAUAUCAGCTT against Dok5 | 0.0135 (inactive)
61 | CCUCACCAAACCUUGUUGATT against Cd300lg | -1.57 (inactive)
62 | GGAAGGUGGCUAUUUUAAUTT against Acsl3 | -0.207 (inactive)
63 | GCCAACGCACAUAAUAAAGTT against Ndufa13 | 0.245 (inactive)
64 | CCUAAAUUUGACUGUGCCUTT against Nudt10 | 2.13 (active)
65 | GCCAGGUUUUCUCCAUAGATT against Tmem44 | -0.841 (inactive)
66 | GGACUUCCCGAACUACAUATT against Zfp52 | 0.0339 (inactive)

Row | Sequence | z-score
67 | GAGUGUCUUGAACACAGCCTT against Olfr635 | -0.0711 (inactive)
68 | GGGCUUAAGGAAUAAACCATT against Phtf2 | -0.317 (inactive)
69 | CCAUUUGAUGACAGUAAUATT against Olfr178 | 1.03 (inactive)
70 | GGCAUCUUAUGGCCUAAAATT against Rnf31 | -1.08 (inactive)
71 | GCUAUUGAGAAACCACUUATT against Rasef | -0.276 (inactive)
72 | CCUUGUUACUAUACUACACTT against Ppp1r2 | 2.59 (active)
73 | GGCUCUCAGUGCCAUCAUUTT against Stk40 | -0.858 (inactive)
74 | GCAGUCCAAAAAAUUCGGUTT against Stox2 | -2.15 (active)
75 | GGACUGGUUCUUCAGUACCTT against Cradd | 2.21 (active)
76 | GGACCAAGUGGAGAAAGAATT against Nkx6-1 | -0.622 (inactive)
77 | GGUUUCGUACCAUGAAACATT against Stx2 | -0.147 (inactive)
78 | GGCAAGAUGAAUUAAAAUGTT against Gcfc2 | -0.964 (inactive)
79 | AGUCUCCAAAUGCAUUUAATT against Serpinb9g | -2.5 (active)
80 | GCUAAUGUGGAGGACUCACTT against Chml | -0.574 (inactive)
81 | CCGCUGAAAAUGGAAGUUATT against Mrgprb4 | -2.21 (active)
82 | GGAGACUCCUAAGAAGCAGTT against Cc2d1a | 0.445 (inactive)
83 | GGAUAUAUUGAAAUGCCCATT against Zbtb14 | 0.394 (inactive)
84 | CUCUAGCUACUAUUUUCUCTT against Olfr824 | -1.57 (inactive)
85 | CGAAUAGGGAGCCAUAAGATT against Tubb6 | 1.66 (inactive)
86 | GGACUGUGAUUGUUUCAGATT against Mep1a | -0.0817 (inactive)
87 | GAUCUUCCUGACAGUGGUGTT against Psors1c2 | -0.15 (inactive)
88 | GGUAUGCAACCUUGCCUUUTT against Coa3 | 0.945 (inactive)

Row | Sequence | z-score
89 | GGCAAUGAGAAAGUUACUCTT against Olfr1102 | 1.65 (inactive)
90 | GCACAUUCAGAUGAGGACUTT against Rnf6 | -1.05 (inactive)
91 | GGCGACACAUUAAAAUAGUTT against Mepe | 2.19 (active)
92 | CGGUGCUUGCUUCUAUGUGTT against Olfr642 | 0.201 (inactive)
93 | GGAAAUUUGCCGGCCAAAUTT against Fam83a | 0.557 (inactive)
94 | GGCAGUGGAGUGUAUGGAUTT against Popdc2 | -0.531 (inactive)
95 | GGUUCUGGAAAGUUCUCUGTT against Sorcs2 | -0.0101 (inactive)
96 | GGAGUUUGGAACUUCCAACTT against Tcf21 | 2.79 (active)
97 | GCGUGAGCUUAAGAAGCAATT against Leng8 | 1.46 (inactive)
98 | GCACUUUGACAUUUUGGUATT against Arl4c | -0.0352 (inactive)
99 | GGUGUUUUAAGAUUGAAUGTT against Ccn1 | 0.782 (inactive)
100 | CCAACUAAUCCCAUAUUCCTT against Tmem43 | 0.0511 (inactive)
101 | GCGGGAGAGCUAUGAAACATT against Mrps21 | -0.0502 (inactive)
102 | CGAGGACUCAAUAGUAGCCTT against Proser3 | -0.678 (inactive)
103 | CGGCAGAUUGCUGCUUUGATT against Vmn2r122 | 2.73 (active)
104 | GGCAUGGAGAGAAGAAAAGTT against Rassf7 | -0.433 (inactive)
105 | GGGAAGAGAGACGAAAAAATT against Nufip1 | 1.13 (inactive)
106 | GGUUUUGCCUCCCAUAGUATT against Ssty1 | 0.112 (inactive)
107 | CCAUUGAGAUCAGCGACAUTT against Abtb2 | -0.748 (inactive)
108 | GGUCUUCAGCCCAAGAAAUTT against Dsg2 | 0.127 (inactive)
